Most compounds without a hit are left out; they make up all but 10% or so of the library.
ELG1 repair inh = ELG1-dependent DNA repair inhibition. HEK293T ELG1-luciferase reporter, luminescence, 16 h; DNA damage induced by 5-fluorouridine. Potency, µM (series often up to 46.1 µM), usual class: inhibitors. 330,000 compounds, 2.3% hits; also: nearly all actives have a fitted effect of over 55% in size
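Reporter activity after DNA damage by 5-fluorouridine is monitored. Compound-treated cells incubate 16 hr at 37 °C, then ONE-Glo is added for 30 min before luminescence reading.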
MCF10A rerep = inducers of DNA re-replication in MCF 10A breast cells | MCF 10A DNA re-replication, Hoechst nuclear intensity, 48 h | Potency, µM (top dose mostly 46.1 µM), actives largely listed as activators | 350,000 compounds, 2.9% hits; also: nearly all actives have a fitted effect of over 50% in size
RORg inh = ROR gamma (mouse) transcription inhibition. P51450. Drosophila S2 Gal4-RORgamma UAS-luciferase reporter, 20 h. Potency, µM (series often up to 53.6 µM), usual class: inhibitors. 310,000 compounds, 5.4% hits. AID 2551; also: nearly all actives have a fitted effect of over 60% in size
Target sequence (P51450 whole entry, looked up, the tested form may be a part): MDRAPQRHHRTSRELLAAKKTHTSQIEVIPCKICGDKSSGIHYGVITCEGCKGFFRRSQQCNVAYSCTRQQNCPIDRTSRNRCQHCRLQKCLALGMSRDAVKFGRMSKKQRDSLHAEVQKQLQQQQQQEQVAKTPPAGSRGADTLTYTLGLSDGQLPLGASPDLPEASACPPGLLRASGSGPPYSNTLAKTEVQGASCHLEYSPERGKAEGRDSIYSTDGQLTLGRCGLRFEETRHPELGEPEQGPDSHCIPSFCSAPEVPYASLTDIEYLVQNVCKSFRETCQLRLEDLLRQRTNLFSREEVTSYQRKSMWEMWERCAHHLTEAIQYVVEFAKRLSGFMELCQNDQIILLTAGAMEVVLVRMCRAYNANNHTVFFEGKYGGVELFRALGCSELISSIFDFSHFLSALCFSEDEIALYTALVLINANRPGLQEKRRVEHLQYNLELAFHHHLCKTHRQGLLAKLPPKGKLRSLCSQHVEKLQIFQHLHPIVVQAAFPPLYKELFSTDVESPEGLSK
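Drosophila Schneider cells stably carrying a metallothionein-driven Gal4 DBD–ROR gamma fusion and a UAS-Photinus luciferase reporter were exposed to compound for 1 hr, then induced with copper sulfate (700 uM final) for 20 hr at ambient temperature before luminescence reading.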
SW480 rereplic = DNA re-replication induction in SW480 cells | SW480 DNA re-replication, Hoechst DNA content imaging, 48 h | Potency, µM (highest dose often 46.1 µM), most hits filed as activators | 340,000 compounds, 1.8% hits | AID 624297; also: nearly all actives have a fitted effect of over 55% in size
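Image-based read-out: total Hoechst fluorescence of nuclei (405 nm excitation, 500-530 nm emission), with hits raising the fraction of high-intensity nuclei. SW480 colon cells incubated 48 hr with compounds at 37 C.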
VP16 counter = Gal4-VP16 reporter inhibition counter-screen | Potency, µM (series often up to 53.6 µM), hits mostly inhibitors | Drosophila S2 Gal4-VP16 UAS-luciferase, luminescence, 20 h | 310,000 compounds, 3.5% hits;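 also: Gal4-VP16 expression switched on by copper sulfate through the metallothionein promoter; nearly all actives have a fitted effect of over 50% in size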
Numbers stand for hits; n = inactive; u = inconclusive; x = no result shown; [ ] = another dose, or the depositor's remark. Calls follow the shape of the dose curve; as a rule, active = well fitted curve in the direction sought with a large enough effect; inconclusive = small, poorly fitted or top-dose-only effect, or another doubt; inactive = no such curve, though single readings can be large; an effect the other way counts as inactive or inconclusive.

SMILES | ELG1 repair inh | MCF10A rerep | RORg inh | SW480 rereplic | VP16 counter
COc1cccc(C(=O)NNC(=S)NC2CCCCC2)c1 | u | n | u | n | u
Cc1ccc(/C=N/NC(=O)c2cc(-c3ccncc3)nc3ccccc23)o1 | n | u | x | u | x
COc1ccc(CCN2C(=O)C(Oc3ccccc3C)C2c2ccc3c(c2)OCO3)cc1 (stereo unspecified) | 16.4µM | u | n | n | n
N#CC1=C(N)Oc2cc(N)ccc2C1c1ccc(F)cc1F (stereo unspecified) | u | 21µM | n | 23µM | n
COc1ccc(C(=O)N/N=C/c2ccc(OC)c(COc3c(F)c(F)cc(F)c3F)c2)cc1 | n | u | u | n | u
Cn1c(O)c(N=NC(=O)c2ccco2)c2ccccc21 | u | u | u | n | u
CCOC(=O)C1=C(C)NC(C)=C(C(=O)OCC)C1C(=O)OCC(=O)NC(C)c1ccccc1 (stereo unspecified) | u | u | x | 7.3µM | x
COc1ccc(C(=O)NNC(=O)CSc2ccccc2)cc1 | n | n | n | n | n
CCOC(=O)Cn1cc(/C=C/[N+](=O)[O-])c2ccccc21 | n | u | u | 21µM | 13µM
Cc1ccc(S(=O)(=O)N(C)C)cc1NC(=S)Nc1ccc2[nH]c(=O)[nH]c2c1 | n | n | n | n | n
CC1(C)C[C@H]2C3=CCC4[C@@]5(C)CC[C@H](O)[C@](C)(CO)C5CC[C@@]4(C)[C@]3(C)C[C@H]3O[C@@H]1[C@H](O)[C@]32CO (stereo partly specified) | u | n | x | n | x
Cc1c(Cl)cccc1NC(=S)NN1CCOCC1 | n | n | 10µM | n | u
O=C(Nc1cc(S(=O)(=O)Nc2ccccc2Cl)ccc1O)c1sc2cc(Cl)ccc2c1Cl | n | n | n | n | n
COc1cc(C)c(NC(=S)Nc2cccc(Cl)c2C)cc1OC | n | n | 13µM | n | u
O=C(Nc1nc2ccccc2s1)c1cc(-c2ccco2)nc2ccccc12 | u | u | u | u | 13µM
CC(C)NC(=S)N/N=C1\CCCCc2ccccc21 | u | n | 0.79µM | n | 2µM
CCCCCCCCC/C=C/CC1CC(=O)OC1=O (stereo unspecified) | x | x | n | x | n
Cc1ccc(OCc2n[nH]c(=S)n2-c2ccccc2)cc1C | n | n | 2µM | n | u
CCCC(=O)NC1CCc2cc(OC)c(OC)c(OC)c2-c2ccc(OC)c(=O)cc21 (stereo unspecified) | x | u | x | 0.0046µM | x
Cc1ccccc1-c1cccc([C@@H]2C[C@H]3[C@H](CON3C)CN2Cc2ccccc2)c1 | x | 18µM | x | n[9.22 µM] | x
C(CCc1nn[nH]n1)CCC1CCCCC1 | x | u | x | n | x
Cc1cccc(CN2C(=O)[C@@H]3Cc4c([nH]c5ccccc45)C(C)(C)N3C2=O)c1 | x | u | x | n | x
Clc1ccc2nc(C3CCN(Cc4nnnn4C4CCCCC4)CC3)[nH]c2c1 | u | n | n | n | n
COc1ccc(C(=O)NC(=S)NCC2CCCO2)cc1 (stereo unspecified) | u | n | 13µM | n | u
Cc1ccc(OCC(=O)Nc2cccc(S(=O)(=O)N3CCCCC3)c2)c([N+](=O)[O-])n1 | n | n | n | n | n
SMILES | ELG1 repair inh | MCF10A rerep | RORg inh | SW480 rereplic | VP16 counter
CC(=O)c1c(O)cccc1O | x | x | u | x | n
COc1ccccc1-c1sc2ccccc2c1-c1ccc2c(c1)OCO2 | n | u | n | n | n
Cc1cc(C(=O)CCC(=O)Nc2ncccc2C)c(C)s1 | n | n | x | n | x
CCc1nc(Nc2ccc(N3CCN(C(C)=O)CC3)cc2)c2oc3ccccc3c2n1 | 9.2µM | u | n | n | n
NC(=O)[C@H]1CC2(CC(c3cccc(NC(=O)COc4ccc(Cl)cc4)c3)=NO2)CN1C(=O)CC(c1ccccc1)c1ccccc1 (stereo partly specified) | u | u | u | n[9.22 µM] | n
CCOC(=O)N1CCN(c2nc(N(c3ccccc3)c3ccccc3)nc(-n3ccnc3)n2)CC1 | n | x | n | x | n
O=C(Nc1cccc(C(F)(F)F)c1)c1sc(Cl)nc1C(F)(F)F | u | 20.6µM | n | n | n
CCCCSC(=S)NC1CCS(=O)(=O)C1 (stereo unspecified) | u | 23µM | n | u | n
Cn1c(=O)c2[nH]c(CSCc3ccccc3)nc2n(C)c1=O | x | n | x | n | x
COc1ccc(C2NC(=S)NC3=C2CCc2cc(OC)ccc23)cc1 (stereo unspecified) | u | n | 0.56µM | u | u
Brc1ccc(-c2cn3c(n2)CCc2ccc4cccnc4c2-3)cc1 | u | 23µM | n | u | u
O=C(NCc1ccc(Cl)cc1)[C@@H]1CCCN1S(=O)(=O)c1ccc(Cl)cc1 | n | n | x | n | x
C/C(=N/NC(=O)c1ccc(O)cc1)c1cccc([N+](=O)[O-])c1 | u | n | 3.2µM | n | 13µM
COc1ccc(N(CC(=O)Nc2c(C)n(C)n(-c3ccccc3)c2=O)S(=O)(=O)c2ccc(C)cc2)cc1OC | n | u | n | n | n
Cc1c(C(=O)Nc2ccc(Cl)cc2)c2ccccn2c1C(=O)c1ccccc1 | n | 25.9µM | n | u | n
COC(=O)N/N=C/c1cc(Br)ccc1O | n | n | 7.08µM | n | u
C=CCN1C(=O)/C(=C/c2ccc(O)cc2)S/C1=N/c1nccs1 | n | 23.1µM | n | n | n
O=C(O)c1ccc(N/N=C/C=C/c2ccccc2)cc1 | u | 14.6µM | 11.2µM | n | 1.12µM
CN(Cc1cccc(Cl)c1Cl)C(=O)c1cc(S(=O)(=O)N2CCOCC2)ccc1F | u | u | x | n | x
CN(C)CCCC(=O)c1ccc2c(c1)OCO2 | n | n | n | n[9.22 µM] | n
NS(=O)(=O)c1ccc(N2N=C(c3ccccc3)CC2c2ccccc2)cc1 (stereo unspecified) | u | 8.2µM | n | 13µM | u
Cc1ccc(C(=O)N/N=C\c2cccn2C)cn1 | u | n | 11.2µM | n[9.22 µM] | u
Cc1cc(C(=O)N/N=C/c2cc(N=Nc3ccccc3)ccc2O)n[nH]1 | u | n | 10µM | u | 11.2µM
COc1ccc(C2N(c3ccccc3)CCN2c2ccccc2)cc1O | n | n | n | n | n
CC(=O)Nc1nnc(-c2ccc(Cl)s2)o1 | n | n | 3.55µM | n | 5.62µM
O=C(NCCNC(=O)c1ccccc1Cl)c1ccco1 | n | n | n | n | n
CC(C)(C)c1ccc(C(=O)NCCOc2ccccc2)cc1 | u | n | 8.91µM | n | u
CSc1ccccc1NC(=O)CN(C)C(=O)C1CCN(C(=O)Nc2ccccc2)CC1 | n | n | x | 2.3µM | x
CCOC(=O)c1c(-c2ncc(C(F)(F)F)cc2Cl)noc1C | n | n | n | u | n
CC(C)C(=O)Nc1nnc(NC(=S)Nc2ccccc2)s1 | u | n | 0.56µM | n | 2.8µM

Screens as filed in PubChem BioAssay.
